According to PubChem BioAssay (Tox21):
A number with no mark means an inactive call. Records with an inconclusive call do not appear. A call without a number means that no potency is given here. The source made the active and inactive calls. Unless noted, the call rests on the fitted dose curve.

Legend:
[1] = Nuclear factor erythroid 2-related factor 2/antioxidant responsive element (Nrf2/ARE) small molecule agonists: qHTS cell viability counter screen in human keratinocytes (AID 1919968; active means well fitted curve in the direction sought with a large enough effect in the repeat runs; an effect the other way counts as inactive or inconclusive; further: nearly all actives have a fitted effect of over 55% in size)
Procedure, shortened: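 KeratinoSens HaCaT cells, 1,500/well, preincubated 5 h, then exposed to compounds in DMSO for 23 h at 37 C/5% CO2. Viability read as CellTiter-Fluor fluorescence after 1 h, in the same wells as the ARE-luciferase read.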

[2] = Nuclear factor erythroid 2-related factor 2/antioxidant responsive element (Nrf2/ARE) small molecule agonists: luciferase reporter gene qHTS assay in human keratinocytes (AID 1919969); further: nearly all actives have a fitted effect of over 35% in size
[3] = target: Gonadotropin-releasing hormone receptor (Homo sapiens) (UniProt P30968); experiment: Human gonadotropin-releasing hormone receptor (GnRHR) small molecule agonists, calcium flux assay in GnRHR-HEK293 cells (AID 1920063); further: nearly all actives have a fitted effect of over 35% in size
Gonadotropin-releasing hormone receptor (Homo sapiens), sequence (P30968 whole entry, looked up): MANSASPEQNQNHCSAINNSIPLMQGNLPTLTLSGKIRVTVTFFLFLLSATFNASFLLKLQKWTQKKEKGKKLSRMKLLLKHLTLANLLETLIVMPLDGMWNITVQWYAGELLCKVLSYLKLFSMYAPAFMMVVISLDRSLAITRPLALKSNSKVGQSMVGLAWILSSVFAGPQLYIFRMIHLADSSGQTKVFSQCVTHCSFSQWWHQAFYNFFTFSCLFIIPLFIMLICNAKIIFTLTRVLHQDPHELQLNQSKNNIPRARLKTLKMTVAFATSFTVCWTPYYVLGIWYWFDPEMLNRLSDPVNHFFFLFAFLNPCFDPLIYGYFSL
Procedure, shortened: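 HEK293 cells stably expressing human GnRHR were dye-loaded for 1 h at 37 C. Compound was added in agonist mode and fluorescence (Ex/Em 480/540) recorded kinetically for 3 min. Fifteen concentrations, triplicates.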

[4] = target: KiSS-1 receptor (Homo sapiens) (UniProt Q969F8); experiment: Human kisspeptin (KISS1R) small molecule agonists, calcium flux assay in KISS1R-HEK293 cells (AID 1920064; active means well fitted curve in the direction sought with a large enough effect in the repeat runs; an effect the other way counts as inactive or inconclusive)
KiSS-1 receptor (Homo sapiens), sequence (Q969F8 whole entry, looked up): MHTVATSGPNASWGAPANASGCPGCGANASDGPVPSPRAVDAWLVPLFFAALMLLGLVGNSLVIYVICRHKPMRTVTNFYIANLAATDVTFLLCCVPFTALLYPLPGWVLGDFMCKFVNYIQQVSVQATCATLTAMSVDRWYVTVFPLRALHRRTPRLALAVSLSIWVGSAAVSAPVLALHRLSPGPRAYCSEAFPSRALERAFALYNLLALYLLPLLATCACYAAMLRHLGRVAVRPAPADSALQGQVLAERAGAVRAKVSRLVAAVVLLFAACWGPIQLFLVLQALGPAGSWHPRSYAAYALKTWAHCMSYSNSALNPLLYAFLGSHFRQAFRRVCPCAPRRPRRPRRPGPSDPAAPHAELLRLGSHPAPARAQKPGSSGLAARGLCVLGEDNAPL
Procedure, shortened: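 HEK293 cells stably expressing human KISS1R were loaded with calcium dye for 1 h at 37 C, then given compound; fluorescence (Ex/Em 480/540) was read kinetically for 3 min. Fifteen concentrations, triplicate.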

[5] = G protein-coupled receptor (GPCR) small molecule agonists, calcium flux assay: HEK293 wild type cell line counter screen (AID 1920065)
Procedure, shortened: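 Wild-type HEK293 cells plated 18 h, loaded with calcium dye 1 h at 37 C, then compounds added in agonist mode (ATP as positive control). Kinetic fluorescence Ex/Em 480/540 recorded 3 min at 1 sec intervals; 15 concentrations, triplicate.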

[6] = p53 small molecule agonists, cell-based qHTS assay with human liver microsomes (AID 1963577);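 further: p53 response element beta-lactamase reporter cells with liver microsomes plus NADPH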
Procedure, shortened: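 16 h, 37 C exposure of p53RE-bla cells to compounds with human liver microsomes and NADPH (0.5 mg/mL final each); detection via LiveBLAzer mixture, 2 h dark at room temperature.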

[7] = p53 small molecule agonists, cell-based qHTS assay with rat liver microsomes (AID 1963578)
Procedure, shortened: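 With rat liver microsomes and NADPH present (0.5 mg/mL final each), p53RE-bla cells are treated with compound for 16 h at 37 C. LiveBLAzer detection mixture is then applied for 2 h at room temperature in the dark.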

[8] = p53 small molecule agonists, cell-based qHTS assay with human liver microsomes: qHTS cell viability counter screen (AID 1963579); further: nearly all actives have a fitted effect of over 45% in size
Procedure, shortened: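 In this multiplexed counter screen, the reporter plates were subsequently treated with CellTiter-Glo so that cell viability, reflected by luminescence, could be recorded for p53RE-bla cells dosed 16 h with compounds under microsomal activation (HLM and NADPH).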

[9] = p53 small molecule agonists, cell-based qHTS assay with rat liver microsomes: qHTS cell viability counter screen (AID 1963580); further: nearly all actives have a fitted effect of over 45% in size
Procedure, shortened: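 p53RE-bla HCT-116 cells were exposed 16 h at 37 C to compounds with rat liver microsomes (0.5 mg/mL) and NADPH (0.5 mg/mL). Viability was measured in the same wells as ATP content by CellTiter-Glo luminescence.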

[10] = p53 small molecule agonists, cell-based qHTS assay: qHTS cell viability counter screen (AID 1963581); further: nearly all actives have a fitted effect of over 45% in size
Procedure, shortened: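 p53RE-bla HCT-116 cells, compounds added 5 h after plating and incubated 16 h at 37 C. Cytotoxicity measured in the same wells as intracellular ATP by CellTiter-Glo luminescence after 30 min at room temperature.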

[11] = p53 small molecule agonists, cell-based qHTS assay (AID 1963582; active means well fitted activation curve with a large enough effect in the signal ratio in the repeat runs, not every such curve was filed as active; the % refers to the signal ratio)
Procedure, shortened: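 p53RE-bla reporter cells, compounds added in DMSO after 5 h plating, incubated 16 h at 37 C. Beta-lactamase read via 2 h room-temperature LiveBLAzer B/G FRET substrate, fluorescence intensity.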

[12] = target: Muscarinic acetylcholine receptor M1 (Homo sapiens) (UniProt P11229); experiment: Cholinergic receptor muscarinic 1 (CHRM1) small molecule antagonists, cell-based qHTS assay (AID 1963588); further: nearly all actives have a fitted effect of over 40% in size; further: potency means the concentration at half of the fitted maximal effect
Muscarinic acetylcholine receptor M1 (Homo sapiens), sequence (P11229 whole entry, looked up): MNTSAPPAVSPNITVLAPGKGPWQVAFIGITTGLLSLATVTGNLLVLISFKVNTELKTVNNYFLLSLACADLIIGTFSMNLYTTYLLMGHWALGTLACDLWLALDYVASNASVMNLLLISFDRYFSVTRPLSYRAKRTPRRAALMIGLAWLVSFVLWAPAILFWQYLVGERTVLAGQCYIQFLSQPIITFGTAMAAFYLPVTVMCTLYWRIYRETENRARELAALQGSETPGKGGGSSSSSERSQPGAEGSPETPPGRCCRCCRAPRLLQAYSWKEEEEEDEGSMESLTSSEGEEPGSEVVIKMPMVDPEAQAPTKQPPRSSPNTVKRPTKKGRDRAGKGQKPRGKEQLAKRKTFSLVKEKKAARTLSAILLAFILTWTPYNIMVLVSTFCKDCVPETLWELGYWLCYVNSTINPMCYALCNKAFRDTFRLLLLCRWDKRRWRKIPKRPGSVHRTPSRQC
Procedure, shortened: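 CHRM1-CHO calcium-flux assay, antagonist mode. Cells were seeded 18 h, dye-loaded 1 h at 37 C and given compound for 5 min at RT, then acetylcholine was added at 50nM. FDSS fluorescence was read 3 min; 15 concentrations, three runs.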

[13] = target: Muscarinic acetylcholine receptor M1 (Homo sapiens) (UniProt P11229); experiment: Cholinergic receptor muscarinic 1 (CHRM1) small molecule agonists, cell-based qHTS assay (AID 1963589); further: nearly all actives have a fitted effect of over 35% in size
Procedure, shortened: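 CHO cells stably expressing human CHRM1 were loaded with calcium dye for 1 h at 37 C, then compound was added in agonist mode. Intracellular calcium fluorescence was followed kinetically at 1 s intervals. Fifteen concentrations were tested in three independent runs.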

[14] = cAMP Responsive Elements (CRE) small molecule agonists, cell-based qHTS assay (AID 1963590)
Procedure, shortened: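 CRE-bla HEK 293T cells, 2,000/well in DMEM with 10% dialyzed FBS and 25 mM HEPES, pre-incubated 18 h at 37 C, then exposed to compound 3 h at 37 C. Beta-lactamase reporter read with LiveBLAzer B/G FRET substrate after 2 h at room temperature.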

[15] = cAMP Responsive Elements (CRE) small molecule antagonists, cell-based qHTS assay (AID 1963591; active means well fitted inhibition curve with a large enough effect in the signal ratio in the repeat runs, not every such curve was filed as active; the % refers to the signal ratio)
Procedure, shortened: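 CRE-bla HEK293T cells plated 18 h, then given compound plus NKH477 at 0.25 uM final for 3 h at 37C. Beta-lactamase reporter read with LiveBLAzer B/G FRET substrate after 2 h at room temperature.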

[16] = target: D(2) dopamine receptor (Homo sapiens) (UniProt P14416); experiment: Dopamine D2 receptor (DRD2) small molecule antagonists, cell-based qHTS assay (AID 1963595; active means well fitted inhibition curve with a large enough effect in the signal ratio in the repeat runs, with a control signal flat; the % refers to the signal ratio)
D(2) dopamine receptor (Homo sapiens), sequence (P14416 whole entry, looked up): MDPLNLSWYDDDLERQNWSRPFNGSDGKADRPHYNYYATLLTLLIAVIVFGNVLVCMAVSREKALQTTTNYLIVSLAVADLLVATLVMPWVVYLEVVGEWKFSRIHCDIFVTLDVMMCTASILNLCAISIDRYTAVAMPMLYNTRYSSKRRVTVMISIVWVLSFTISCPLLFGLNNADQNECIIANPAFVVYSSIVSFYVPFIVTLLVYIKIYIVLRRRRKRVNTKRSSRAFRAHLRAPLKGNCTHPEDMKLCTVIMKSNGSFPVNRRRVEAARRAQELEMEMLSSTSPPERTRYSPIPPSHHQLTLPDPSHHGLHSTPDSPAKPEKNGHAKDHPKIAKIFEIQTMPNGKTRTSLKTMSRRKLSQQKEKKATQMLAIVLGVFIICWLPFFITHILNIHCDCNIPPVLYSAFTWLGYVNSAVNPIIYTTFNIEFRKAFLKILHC
Procedure, shortened: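 DRD2-HEK293; 0.1 mM Ro20-1724; cpd 10 min RT; NKH477 200 nM + quinpirole 12 nM, 30 min RT; HTRF cAMP (cAMP-d2/anti-cAMP cryptate), 665/620 nm ratio after 1 h.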

[17] = target: Beta-2 adrenergic receptor (Homo sapiens) (UniProt P07550); experiment: Adrenergic beta2 receptor (ADRB2) small molecule antagonists, cell-based qHTS assay (AID 1963592); further: series mostly up to about 92 µM; nearly all actives have a fitted effect of over 50% in size
Beta-2 adrenergic receptor (Homo sapiens), sequence (P07550 whole entry, looked up): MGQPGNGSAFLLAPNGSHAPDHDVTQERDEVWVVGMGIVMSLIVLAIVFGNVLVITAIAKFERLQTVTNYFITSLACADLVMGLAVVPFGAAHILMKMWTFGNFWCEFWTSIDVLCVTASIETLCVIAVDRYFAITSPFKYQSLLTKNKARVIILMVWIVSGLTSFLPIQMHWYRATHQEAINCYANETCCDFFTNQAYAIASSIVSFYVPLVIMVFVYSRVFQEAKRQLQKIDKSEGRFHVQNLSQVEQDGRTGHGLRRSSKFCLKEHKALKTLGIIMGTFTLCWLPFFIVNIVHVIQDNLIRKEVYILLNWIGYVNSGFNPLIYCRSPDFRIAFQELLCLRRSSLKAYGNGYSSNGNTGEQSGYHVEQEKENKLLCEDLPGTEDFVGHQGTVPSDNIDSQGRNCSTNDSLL
Procedure, shortened: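 Cells (CHO, stable ADRB2 overexpression) incubated 18-20hr at 37C; compounds added from DMSO; agonist mix (1nM isoproterenol, 100uM IBMX, 25uM Ro-20-1724) added; 0.5hr RT; d2-cAMP and anti-cAMP-cryptate added; 1hr RT; 665/615 nm read.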

[18] = target: D(2) dopamine receptor (Homo sapiens) (UniProt P14416); experiment: Dopamine D2 receptor (DRD2) small molecule agonists, cell-based qHTS assay (AID 1963594); further: nearly all actives have a fitted effect of over 35% in size; further: potency means the concentration at half of the fitted maximal effect
Procedure, shortened: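 HEK293 cells stably expressing human DRD2, pre-treated with PDE inhibitor Ro20-1724 (0.1 mM final) and compound 10 min at room temperature, then stimulated with NKH477 (200nM […]) for 30 min. cAMP read by HTRF (665/620 nm).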

[19] = target: Beta-2 adrenergic receptor (Homo sapiens) (UniProt P07550); experiment: Adrenergic beta2 receptor (ADRB2) small molecule agonists, cell-based qHTS assay (AID 1963593);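 further: CHO cells stably overexpressing human ADRB2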
Procedure, shortened: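 CHO cells stably over-expressing ADRB2 were plated overnight at 37C, then dosed with compounds plus a stimulation mix containing 100uM IBMX and 25uM Ro-20-1724 for 0.5hr at room temperature. cAMP was measured by HTRF competition, 1hr.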

[20] = target: 5-hydroxytryptamine receptor 2A (Homo sapiens) (UniProt P28223); experiment: 5-hydroxytryptamine receptor 2A (HTR2A) small molecule agonists, cell-based qHTS assay (AID 1963587); further: nearly all actives have a fitted effect of over 30% in size
5-hydroxytryptamine receptor 2A (Homo sapiens), sequence (P28223 whole entry, looked up): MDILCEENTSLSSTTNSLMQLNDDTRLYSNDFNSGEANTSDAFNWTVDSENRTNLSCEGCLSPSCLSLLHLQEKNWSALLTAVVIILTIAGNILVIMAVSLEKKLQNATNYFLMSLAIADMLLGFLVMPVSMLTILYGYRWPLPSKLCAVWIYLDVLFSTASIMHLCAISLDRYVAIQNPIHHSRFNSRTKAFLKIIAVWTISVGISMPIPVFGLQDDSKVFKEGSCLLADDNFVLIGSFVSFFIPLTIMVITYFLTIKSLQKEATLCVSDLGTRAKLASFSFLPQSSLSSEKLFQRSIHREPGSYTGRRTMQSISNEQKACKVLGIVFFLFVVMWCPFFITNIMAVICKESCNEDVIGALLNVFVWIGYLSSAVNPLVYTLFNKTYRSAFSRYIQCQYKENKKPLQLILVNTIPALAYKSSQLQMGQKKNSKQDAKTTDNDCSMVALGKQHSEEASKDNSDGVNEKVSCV
Procedure, shortened: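 CHO cells stably expressing human HTR2A, plated 18 h, loaded with calcium dye 1 h at 37 C. Agonist mode: compounds added and intracellular calcium fluorescence recorded kinetically for 2 min at 1 sec intervals.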

| Compound | Potency [1] | Potency [2] | Potency [3] | outcome [4] | outcome [5] | Potency [6] | Potency [7] | Potency [8] | Potency [9] | Potency [10] | Potency [11] | Potency [12] | Potency [13] | Potency [14] | Potency [15] | Potency [16] | Potency [17] | Potency [18] | Potency [19] | Potency [20] |
| --- | --- | --- | --- | --- | --- | --- | --- | --- | --- | --- | --- | --- | --- | --- | --- | --- | --- | --- | --- | --- |
| CC(C)NCC(O)c1ccc2ccccc2c1 (configuration not stated) | inactive | inactive | inactive | inactive | inactive | inactive | inactive | inactive | inactive | inactive | inactive | inactive | inactive | inactive | inactive | inactive | – | – | – | – |
| CCC(C)N(C)C(=O)c1cc2ccccc2c(-c2ccccc2Cl)n1 (configuration not stated) | inactive | inactive | inactive | inactive | inactive | inactive | inactive | inactive | inactive | inactive | inactive | – | inactive | – | – | inactive | inactive | inactive | – | – |
| OC(CCN1CCCC1)(c1ccccc1)C1CCCCC1 (configuration not stated) | inactive | inactive | inactive | inactive | inactive | inactive | inactive | inactive | inactive | inactive | inactive | inactive | inactive | inactive | – | – | inactive | inactive | – | – |
| O=C(CCC1CCN(Cc2ccccc2)CC1)c1ccc2c(c1)NCCCC2 | inactive | inactive | inactive | inactive | inactive | inactive | inactive | inactive | inactive | inactive | inactive | 3.26 µM (active) | inactive | inactive | – | – | inactive | inactive | – | – |
| C=C1CC[C@H]2O[C@]2(C)CC[C@@H]2[C@@H]1CC2(C)C | inactive | inactive | inactive | inactive | inactive | inactive | inactive | inactive | inactive | inactive | inactive | inactive | inactive | inactive | inactive | inactive | inactive | inactive | inactive | – |
| OCCN(CCO)c1cccc(Cl)c1 | inactive | inactive | inactive | inactive | inactive | inactive | inactive | inactive | inactive | inactive | inactive | inactive | inactive | inactive | inactive | – | – | inactive | – | – |
| CC(C)C[P+](C)(CC(C)C)CC(C)C | inactive | inactive | inactive | inactive | inactive | inactive | inactive | inactive | inactive | inactive | inactive | inactive | inactive | inactive | inactive | inactive | inactive | inactive | – | – |
| CC(C)OC(=O)c1cc2c(OCC(O)CNC(C)(C)C)cccc2[nH]1 (configuration not stated) | inactive | inactive | inactive | inactive | inactive | inactive | inactive | inactive | inactive | inactive | inactive | – | – | inactive | inactive | inactive | – | 13.3 µM (active) | – | inactive |
